Pf Dd2 inh: qHTS Primary assay for Inhibitors of Plasmodium falciparum Dd2 growth in vitro | 4.3% of 120,000 active | Potency, µM (doses to about 28.9 µM), for the others: at the highest dose activity, negative = inhibition, usual class: inhibitors | P. falciparum Dd2 growth, SYBR Green, 72 h; active means well fitted inhibition curve with a large enough effect;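 further: plate controls were DMSO vehicle for no effect and reference drug for full effect; nearly all actives have a fitted effect of over 65% in size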
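Readout: SYBR Green fluorescence, 485 nm excitation, 535 nm emission, after ~16 h lysis at 37C. Before that, Dd2-infected red cells (2.5% hematocrit) grew 72 h with compound, 29 uM top final concentration.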
Numbers without * were called inactive; i = inactive; [ ] = another dose, or the depositor's remark. Many of the other results were omitted from the sample, so hits are more common in it than they were. Potency means the concentration at half of the fitted maximal effect.

SMILES | Pf Dd2 inh
CCNC(=O)C1C(c2ccc(NC(=O)c3cccc(Cl)c3)cc2)OC(=O)N1Cc1ccc(C)cc1 (stereo unspecified) | i
Cc1cccc(OCc2nnc(-c3ccccc3)o2)c1 | -20%
CC(C)(C)c1ccc(-n2ncc3c2CCCC3NC(=O)Cc2n[nH]c(=O)[nH]2)cc1 (stereo unspecified) | -13%
O=C(NCc1ccccc1)N1CCC(N2CC(OCC3CC3)C23CCOCC3)CC1 (stereo unspecified) | -8%
CCc1ccc(NC(=O)c2cc(S(=O)(=O)N3CCCCC3)c[nH]2)cc1 | 10%
CCN(CC)CCCNC(=O)c1ccc2c(c1)N(Cc1c(F)cccc1Cl)C(=O)c1ccccc1S2 | 0.45µM*
CN1CCC(Oc2nccnc2N2CCc3ccccc32)C1 (stereo unspecified) | 2.8µM*
Cc1ccccc1C(=O)Nc1sc2c(c1C(=O)O)CCC(C(C)(C)C)C2 (stereo unspecified) | -27%
CN(Cc1ccccn1)c1ccc(-c2nc(Cc3ccc(F)cc3)no2)cn1 | -27%
O=C(NCCn1cccc1-c1nc(-c2ccc3c(c2)OCO3)no1)c1ccc(F)cc1 | 131%
Cc1nn2c(c1-c1ccccc1Oc1ccccc1)N(CC1CCOCC1)CCC2 | 7.9µM*
CC(C)n1cnnc1CC1CCCN(C(=O)c2n[nH]c3ccccc23)C1 (stereo unspecified) | -3%
O=C(CC1(O)C(=O)N(CCc2ccccc2)c2ccc(Br)cc21)c1ccccc1O (stereo unspecified) | 10µM*
CNc1nc(NCCC2CN(c3cnn(C)c(=O)c3)CCO2)ncc1F (stereo unspecified) | 1%
O=C(c1ccccc1)N1CCN2C(=O)N(Cc3ccccc3)C(=O)[C@H]2C1 | i
CCOC(=O)c1ccccc1NC(=O)N(C(C)C)C1CCN(C(C)=O)CC1 | -8%
Cc1ccc(-n2nnnc2CNC(=O)c2ccccc2S(C)(=O)=O)cc1C | i
CCc1ccccc1Nc1nn2c(=O)c3ccc(C(=O)NCc4ccccc4Cl)cc3nc2s1 | 11µM*
Cc1ccccc1CN1Cc2nc(-c3cnn(Cc4ccccc4)c3)ccc2OCC1=O | -40%[44.1 µM]
COc1cccc(Cn2c(=O)n(CC3CCC(C(=O)N4CCCCC4)CC3)c(=O)c3sccc32)c1 (stereo unspecified) | 10µM*
CC(C)n1cnnc1CN(C)Cc1cn(-c2ccccc2)nn1 | -14%
CCOc1ccc(CNC(=O)c2ccc3c(c2)N(CC)CCS3)cc1 | 36%
Oc1c(C(Nc2ccccn2)c2ccccc2F)ccc2cccnc12 (stereo unspecified) | 1.1µM*
CC(C)Cn1c(=O)[nH]c2cccnc21 | 22%[44.1 µM]
COc1ccccc1N1CCN(C(=O)CSc2nc(C)cc(=O)[nH]2)CC1 | 54%
SMILES | Pf Dd2 inh
FC(F)(F)c1ccc(N2C3CCC2CN(Cc2ccc(-c4ccsc4)cc2)C3)cc1 | 2%
CC(=O)N1CCC2(CC1)CC(CC(=O)O)CCO2 (stereo unspecified) | 11%
CCOc1ccc(NC(=O)C(NS(=O)(=O)c2cccc3nsnc23)c2ccccc2)cc1 (stereo unspecified) | 22%
Cc1cnc(C2CC2)n1C1CCCNC1 (stereo unspecified) | -7%
COc1ccc(C(=O)Nc2ccc3c(c2)CCCN3S(=O)(=O)c2ccc(C)cc2)cc1 | i
CC(=O)Nc1ccc(C(=O)N2CCN(C3CCNCC3)C(=O)C2)cc1 | 2%
CN1C(=O)CCCCC1C(=O)NCc1cccc(F)c1 (stereo unspecified) | -7%
COc1ccc(NC(=O)c2ccc3c(c2)N(Cc2cccc(Cl)c2)C(=O)c2ccccc2S3=O)cc1Cl (stereo unspecified) | 3.2µM*
COc1ccccc1CCNC(=O)[C@@H]1CNC[C@H]1COc1cccnc1 | i
Cc1cc(OC2CN(Cc3cccc4ccccc34)C2)ccc1F | i
FC(F)(F)c1cccc(-c2cc(-c3ccncc3)c3cncn3c2)c1 | -13%[44.1 µM]
CN1C(=O)c2ccccc2Sc2ccc(NC(=O)c3ccccc3F)cc21 | -4%
Cc1nc(C(=O)N2CCC(c3n[nH]c(=O)n3Cc3ccccc3)CC2)c(C)o1 | 12%
CN1CC(=O)N(c2cccc(F)c2)Cc2c1ncnc2N1CCC(F)CC1 | 0%
O=C(c1ccncc1)N1CCC2(CC1)NCc1ccccc1NC2=O | 13%
Cc1ccc(-c2nnc(Nc3ccc(F)cc3)c3ccccc23)cc1S(=O)(=O)N1CCN(C)CC1 | 10µM*
Cc1ccc(CN2C(=O)NC3(CCCN(C(=O)c4ccc5c(c4)OCO5)C3)C2=O)cc1 (stereo unspecified) | 16%
CCNC(=O)c1cccnc1OC1CCN(C(=O)c2cccc(Cl)c2)C1 (stereo unspecified) | 17%
Cc1cccc(-n2ncc3c(N4CCN(c5ccccc5)CC4)ncnc32)c1 | 44%
CC(C)N1CCC(OCCCNC(=O)CN2CCCc3nc(C4CC4)ncc3C2=O)CC1 | 10%
Cn1ccnc1C(=O)N1CCCC(c2noc(COc3ccccc3F)n2)C1 (stereo unspecified) | -13%
COc1ccc(NC(=O)CCCSc2nc(-c3ccco3)cc(C(F)(F)F)n2)cc1 | 85%
O=C(O)COc1ccc(-c2nccc3c2C(=O)N(Cc2c[nH]c4ccccc24)CC(COc2cccc(N4CCOCC4)c2)O3)cc1 (stereo unspecified) | i
COc1ccc(-c2cc(N3CCCN(C(=O)c4ccc(OC)cc4OC)CC3)n[nH]2)cc1 | i
CN1[C@@H](CCC(=O)N2CCc3ccccc32)CNC(=O)[C@@H]2[C@H]1CCN2Cc1ccc(S(C)(=O)=O)cc1 | -17%
SMILES | Pf Dd2 inh
CCN(C(=O)c1cc2c(Cl)nc3ccccc3c2s1)c1cccc(Cl)c1 | 10µM*
CNC(=O)N1C[C@@H](CN(C)C)[C@H](NC(=O)c2ccccc2OC(F)(F)F)C1 | i
COC(=O)c1c(NC(=O)c2cccc(OC)c2)sc2c1CCC(C(C)(C)C)C2 (stereo unspecified) | -4%
COCC(=O)N1CCn2c(nn(-c3ccc([N+](=O)[O-])cc3)c2=O)C1 | -1%[44.1 µM]
CCOc1ccccc1C(=O)N1CCC2(CC1)NC(=O)N(c1cccc(Cl)c1)N2 | i
CNCCNC(=O)C1CCN(c2nc(-c3ccccc3)nc3c2CCC3)CC1 | 13µM*
CCc1ccc(NC(=O)CCc2c(C)nc3nc(-c4cc(OC)cc(OC)c4)nn3c2C)cc1 | i
CN(C)c1ccc(NC(=O)CCn2ccn3nc4c(c3c2=O)CCCC4)cc1 | 4µM*
O=C1CCN(C(=O)c2ccoc2)CCCCCCN1 | -11%
CN1C(=O)[C@H]2CN(Cc3ccco3)C[C@H]2C1=O | 42%
O=C(NC1CC(=O)N(CCc2ccc(F)cc2)C1)C1CCCCC1 (stereo unspecified) | 6%
O=C(NCc1nnc2cc(-c3nc(C4CC4)no3)ccn12)c1ccccc1Cl | -5%
Cc1cccc(-c2nc3c4ccccc4nc(NCc4ccc(F)cc4)n3n2)c1 | -16%
CC1CCN(c2ccc(NC(=O)c3cccc(Cl)c3)cc2C(=O)O)CC1 | 3%
COc1ccc(C(=O)N[C@@H]2CCC[C@@H]2C(=O)NCCCN2CCOCC2)cn1 | -15%
CCN1CCN(C(=O)c2cnn(-c3ccc(F)cc3F)c2C2CCN(C(=O)OC(C)(C)C)CC2)CC1 | -6%
Cc1ccc(Nc2nnc(-c3ccc(C)c(S(=O)(=O)N4CCN(C)CC4)c3)c3ccccc23)cc1 | 7.9µM*
O=C(Nc1ccnn1C1CCN(C(=O)c2ccc3n[nH]nc3c2)CC1)C1CC1 | 30%

High-throughput results: PubChem, National Center for Advancing Translational Sciences (NCATS)
